Hits are enriched below; roughly 21% of the tested compounds scored in any of these assays.
SARS PLpro yeast: qHTS of Yeast-based Assay for SARS-CoV PLP; S. cerevisiae expressing SARS-CoV PLpro, growth rescue; Potency, µM (highest dose often 32.9 µM), without a hit: at the highest dose activity, positive = growth rescue, most hits filed as activators; 330,000 tested, 0.19% active; AID 485353, 2010; further: potency means the concentration at half of the fitted maximal effect; 0% is about no effect; nearly all actives have a fitted effect of over 55% in size
Pf growth 48h: Primary qHTS for delayed death inhibitors of the malarial parasite plastid, 48 hour incubation | P. falciparum luciferase growth in erythrocytes, 48 h | Potency, µM (doses to about 28.7 µM), inactives show at the highest dose activity change, negative = inhibition, most hits filed as inhibitors | 310,000 tested, 5.9% active; active means well fitted inhibition curve with a large enough effect; inconclusive means small, poorly fitted or top-dose-only effect, or another doubt; inactive means no such curve, though single readings can be large or run the other way; further: potency means the concentration at half of the fitted maximal effect; on the % scale 0 is the no-effect control and ±100 the full control effect
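Parasite viability was followed by luminescence of a genomically integrated firefly luciferase. Cultures held 0.1% parasitemia at 2% hematocrit (final), incubated under 5% CO2 at 37 C.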
NS1 inh: qHTS Assay for Inhibitors of Influenza NS1 Protein Function; Potency, µM (series often up to 46.1 µM), without a hit: at the highest dose activity, positive = more growth; 270,000 tested, 0.4% active; AID 2326, 2010; further: potency means the concentration at half of the fitted maximal effect; actives are rising curves; nearly all actives have a fitted effect of over 50% in size
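A cell-based growth assay was used: compounds that relieve NS1-induced slow growth of budding yeast raise OD600. Assay medium was yeast nitrogen base with ammonium sulphate and -URA supplement, pH 6.0, with 2% galactose.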
Shiga toxin inh: A qHTS for Small Molecule Inhibitors of Shiga Toxin; inhibition, % at 38.7 µM; 290,000 tested, 9.2% active; AID 2315, 2010; Vero cells, Shiga toxin protein synthesis inhibition reporter; in the data active means inhibition mostly above about 28%, no sharp cut-off; inactive means mostly below about 43%; further: 0% is about no effect
Pf growth 96h: Primary qHTS for delayed death inhibitors of the malarial parasite plastid, 96 hour incubation | Potency, µM (series often up to 28.7 µM), for the others: at the top dose activity change, negative = inhibition, hits mostly inhibitors | P. falciparum luciferase reporter growth, 96 h | 320,000 tested, 6.9% active; active means well fitted inhibition curve with a large enough effect; inconclusive means small, poorly fitted or top-dose-only effect, or another doubt; inactive means no such curve, though single readings can be large or run the other way; further: potency means the concentration at half of the fitted maximal effect; on the % scale 0 is the no-effect control and ±100 the full control effect
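Infected RBCs, 2% Hct / 0.05% parasitemia final; luciferase-reporter P. falciparum; cpd 96 h, 37 C, 5% CO2; luciferase detection reagent; luminescence.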
CHX counter: Cycloheximide Counterscreen for Small Molecule Inhibitors of Shiga Toxin; cell reporter, cycloheximide protein synthesis inhibition counterscreen; 300,000 tested, 12% active; AID 2314, 2010; max response, %; in the data active means max response mostly above about 13%, no sharp cut-off; inactive means mostly below about 14%; further: read at 38.3 µM for the half of the compounds with a filed dose; 0% is about no effect
Numbers without * were called inactive; u = inconclusive; x = not tested or not shown; + = active, no number; [ ] = remark or other dose. Unless noted, the call rests on the fitted dose curve.

SMILES | SARS PLpro yeast | Pf growth 48h | NS1 inh | Shiga toxin inh | Pf growth 96h | CHX counter
CC(=O)Nc1nc2ccccc2n1CCN(C)C | -2.2% | 199.1% | -1.8% | 3.2 | 1.3% | -1.9
CC(c1nccs1)N(C)c1nc2nonc2nc1N(C)C (stereo unspecified) | 0.7% | 8.2% | 3.1% | -29.5 | 13.1µM* | -0.8
OC1CCN(c2c3c(nc4cc(-c5ccc(Cl)cc5)nn24)CCC3)CC1 | -39.0% | -19.7% | 3.1% | 13.0 | 48.6% | 1.2
CCC(=O)Nc1ccc(C(=O)CN2CCC(C)CC2)cc1 | 1.3% | 19.4% | x | -7.0 | u | 6.1
CCOC(=O)CNC(=O)CCc1nnc2ccc(N3CCC(C)CC3)nn12 | -1.4% | -1.8% | 1.0% | -5.8 | -12.6% | 1.0
COc1ccc(OC(=O)c2c(C)nn(-c3ccccc3)c2C)cc1 | -1.4% | 41.6% | -45.1% | 69.9* | 22.8% | 52.2*
CCCCSc1nc2c(cc1C#N)CCC2 | 2.8% | u | -4.7% | 25.2 | u | 12.4*
C=CCN(C(=O)CNC(=O)c1ccco1)C(C(=O)NC1CCCC1)c1ccc(OC)cc1 (stereo unspecified) | 0.9% | -5.8% | 2.0% | -6.4 | -1.6% | -1.4
CN(C)c1ccc(-c2cc[nH]c(=O)c2N)cc1 | x | x | x | 3.4 | x | 23.2
CCOC(=O)[C@H]1[C@H]2COc3ccccc3[C@@H]2N2C(=O)c3cc(Br)ccc3NC(=O)[C@@]12C | 3.6% | 4.15µM* | x | x | 6.57µM* | x
CN(C)c1ccc(N=Cc2nc(-c3ccccc3)oc2OC(=O)c2cccc(Cl)c2)cc1 | -14.1% | 182.0% | 5.9% | 70.6* | 212.3% | 67.7*
CC(C)c1cc(CN2CCN(CCC#N)CC2)cc(C(C)C)c1O | 2.5% | 2.33µM* | 2.6% | -17.7 | u | -1.6
N#Cc1ccc(OCC(=O)Nc2ccc(S(=O)(=O)N3CCOCC3)cc2)cc1 | 2.2% | x | x | x | x | x
S=C(Nc1ccc(Oc2ccccc2)cc1)N1CCOCC1 | -3.9% | 19.6% | -8.6% | 25.1 | 1.17µM* | 12.3*
O=C(O)c1ccc2c(=O)[nH]c(CCl)nc2c1 | -4.1% | u | x | -4.8 | 13.1µM* | 0.3
CC(=O)Nc1ccc(S(=O)(=O)NC2CC3CCC2C3)cc1 (stereo unspecified) | 3.1% | 34.7% | 10.3% | x | -1.4% | -2.7
COc1cccc(-c2csc(N3CCN(C(=O)Nc4ccccc4Cl)CC3)n2)c1 | -2.2% | 0.1% | 13.3% | 49.8 | 16.9% | 9.5*
c1ccc2nc(-c3ccncc3)ccc2c1 | -7.4% | 74.1% | -11.5% | 84.3* | 67.4% | 33.8*
C=C(C)[C@@H]1CCC2(C(=O)O)CC[C@]3(C)[C@H](CC[C@@H]4[C@@]5(C)CCC(=O)C(C)(C)[C@@H]5CC[C@]43C)[C@@H]12 (stereo partly specified) | -3.1% | u | 7.6% | -6.5 | u | -3.3
CCOC(=O)c1ccc(N2C(=O)Cc3ccccc3C2=O)cc1 | -0.4% | u | 15.9% | -5.6 | -18.8% | -4.6
CSc1nc(O)c(/C=C2\C=Nc3ccccc32)[nH]1 | -3.0% | 132.4% | -17.6% | 140.2* | 24.1% | 62.3*
Cc1ccc(SCC(=O)NC2CCCCCC2)cc1 | 1.4% | 65.0% | -11.0% | 66.7* | 34.0% | 29.8*
O=C(COC(=O)/C=C/c1ccccc1[N+](=O)[O-])Nc1ccc(OCc2ccccc2)cc1 | 0.4% | 94.6% | 13.6% | 39.3* | 114.4% | 17.1*
Cc1cc(C)cc(NC(=S)N2CCN(c3ccccn3)CC2)c1 | 0.0% | 4.6% | -15.1% | 5.3 | 8.1% | -0.7
C=CCn1c(SCC(=O)c2c(N)n(C3CC3)c(=O)[nH]c2=O)nnc1-c1ccccc1OC | 2.8% | u | x | x | 11.7µM* | x
SMILES | SARS PLpro yeast | Pf growth 48h | NS1 inh | Shiga toxin inh | Pf growth 96h | CHX counter
C=CCOc1ccc(/C=C/C(=O)OCC(=O)N(C)CC(=O)Nc2ccccc2Cl)cc1 | -10.0% | -1.1% | x | x | 9.7% | x
COc1ccc(OCCN2C(=O)NC3(CCc4ccccc4C3)C2=O)cc1 (stereo unspecified) | -11.4% | -2.0% | -5.7% | -13.6 | 23.1% | -1.0
O=C(N/N=C/c1cccc(OC(=O)c2ccc3c(c2)OCO3)c1)c1cncc(Br)c1 | -10.0% | 36.5% | 19.7% | 56.1* | -28.3% | 48.8*
N/C(=N\OC(=O)Cc1ccccc1[N+](=O)[O-])c1cccc(Br)c1 | -3.7% | 23.5% | -9.1% | 27.2 | 27.3% | 18.4*
O=C1NC(=O)C2(COC(c3cccc([N+](=O)[O-])c3)OC2)S1 (stereo unspecified) | -4.5% | -13.5% | x | -2.9 | 22.2% | -3.3
COc1cc(C)c(C)cc1S(=O)(=O)NC1CC(C)(C)NC(C)(C)C1 | 0.6% | 17.3% | 8.8% | -3.2 | 37.1% | 1.2
CC(C)CC(=O)NC(=S)Nc1ccc(S(=O)(=O)Nc2nccs2)cc1 | -18.6% | -5.3% | 5.5% | -9.6 | 17.1% | -1.5
C/C(=N\NC(=O)c1nn(C)c(C)c1Br)c1cccc(NC(=O)c2ccc(F)cc2)c1 | -2.7% | 52.8% | -11.7% | + | u | 72.1*
COCC(=O)NNC(=S)Nc1cccc(C)c1C | 1.4% | 1.9% | 6.3% | -5.1 | -19.3%[1.15 µM] | -0.1
O=C(CN1CCN(c2cccc(Cl)c2)CC1)NCc1ccccc1 | -10.2% | 1.4% | -29.4% | -4.8 | 10.4µM* | -1.0
O=C1C2C3C=CC(C3)C2C(=O)N1CCN1CCN(S(=O)(=O)/C=C/c2ccccc2)CC1 (stereo unspecified) | -0.3% | -3.5% | 0.5% | 24.3 | 5.86µM* | -3.7
Cc1ccc(C(=O)/C=C/Nc2ccc(S(=O)(=O)Nc3cc(C)nc(C)n3)cc2)cc1 | 1.6% | u | -13.4% | 29.5 | 1.5% | 29.5*
O=C(COC(=O)/C=C/c1ccccc1[N+](=O)[O-])NC1CC1 | 1.9% | -1.8% | x | -7.4 | -2.7% | 10.0
Fc1ccc(CSc2nnc(-c3ccco3)o2)cc1 | -2.7% | 30.7% | -38.9% | 58.8* | 43.5% | 45.8*
CCC12C(=O)C(CC)(C(c3ccccc3)=C1c1ccccc1)[C@@H]1C(=O)N(c3ccccc3)C(=O)C12 (stereo partly specified) | -20.9% | 2.08µM* | 23.7% | -6.3 | u | -0.6
CC(C)c1ccc(NC(=S)N2CCN(S(=O)(=O)c3ccccc3)CC2)cc1 | 11.1% | u | 8.2% | -18.0 | u | 10.3
c1ccc2c3n(nc2c1)CCCO3 | -5.9% | 15.9% | x | x | 46.0% | x
CCc1nn2cc(C(=O)c3cc(C)ccc3O)cnc2c1-c1ccc(F)cc1 | 5.0% | 2.62µM* | -5.8% | -14.7 | 4.3% | -1.1
Clc1ccc(N=NN2CCOCC2)cc1 | 1.1% | 47.2% | -3.8% | 70.6* | 25.7% | 42.3*
Cc1ccc(N2C(=O)c3ccccc3NC2(C(=O)O)c2ccccc2)cc1Cl (stereo unspecified) | 0.1% | 95.3% | -0.1% | 98.7* | 11.1% | 65.9*
O=C(N/N=C/c1ccc(Cl)cc1Cl)c1n[nH]c2c1CCCC2 | -19.2% | 163.3% | 0.9% | 67.2* | 80.7% | 20.7*
O=C(COC(=O)C1CCC1)NCc1ccc(F)cc1 | 1.7% | -5.4% | x | x | 9.8% | x
O=S(=O)(O)c1cc(S(=O)(=O)O)c2c(N=Nc3cccc4ccccc34)c(O)ccc2c1 | x | x | -3.1% | x | x | x
Cc1ccc(NS(=O)(=O)c2ccc(-c3csc(C)n3)s2)c(C)c1 | -9.6% | 9.3% | -13.1% | 16.5 | 36.3% | 8.1
CCCCCCCCCCOC(=O)Cn1c(COc2cccc(C)c2)[n+](C)c2ccccc21 | -6.7% | u | -100.8% | x | 5.22µM* | -3.9
